Where “and” joins values, the source holds several entries; their conditions need not be identical. Identical values can stand only once. A number with no mark means an inactive call. Results filed as inconclusive are left out. Calls of active or inactive are those of the source. Unless noted, the call rests on the fitted dose curve; in most records, active means well fitted curve in the direction sought with a large enough effect in the repeat runs; inconclusive means weak or mixed curves; inactive means no such curve, though single readings can be large; an effect the other way counts as inactive or inconclusive.

A short description of test [1]: qHTS assay to identify small molecule agonists of H2AX (AID 1224845; active means well fitted activation curve with a large enough effect in the signal ratio in the repeat runs, not every such curve was filed as active; the % refers to the signal ratio; further: potency means the concentration at half of the fitted maximal effect). The procedure, abridged:
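Wild-type CHO-K1 cells plated overnight, then exposed 3 hr at 37C to compounds at 15 concentrations (0.76% DMSO). Lysed, then HTRF anti-pH2AX(S139)-cryptate/anti-H2AX-d2 detection after 24 hr at room temperature; emissions 665 and 620 nm.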

Test [2] is described as follows: qHTS assay to identify small molecule agonists of H2AX - cell viability counter screen (AID 1224847; calls by dose curve; further: nearly all actives have a fitted effect of over 30% in size; further: potency means the concentration at half of the fitted maximal effect). The procedure, abridged: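 After overnight plating of 1000 CHO-K1 cells per well, a 15-concentration compound series was applied for 3 hr at 37C. Luminescence from CellTiter-Glo, read following 30 min at room temperature, reflected cell viability.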
(In qHTS, concentration-response curves come from the screen itself.)

Test [3] can be described thus: qHTS assay to identify small molecule antagonists of the estrogen related receptor (ERR) signaling pathway from Tox21 library (AID 1224848). Further: nearly all actives have a fitted effect of over 50% in size. Further: potency means the concentration at half of the fitted maximal effect. An outline of the steps: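 Tox21 10K compounds in DMSO tested for ERR pathway antagonism in NTP's ERR cell line; 18 h, 37 C exposure; ONE-Glo luminescence.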
Test [4] is described as follows: qHTS assay to identify small molecule agonists of the estrogen related receptor (ERR) signaling pathway from Tox21 library (AID 1224849; calls by dose curve; further: nearly all actives have a fitted effect of over 15% in size). To be noted: ERR reporter cell line, ONE-Glo luciferase, 18 h. An outline of the steps:
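Luminescent agonist read-out (One-Glo, 30-minute room-temperature incubation) following 18-hour compound treatment at 37 C of the ERR cell line, which had been plated 6 hours before dosing.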

Test [5] can be described thus: qHTS RealTime-Glo MT Cell Viability Assay in HepG2 cells - 24 hour (AID 1224867). Further: nearly all actives have a fitted effect of over 50% in size. Further: potency means the concentration at half of the fitted maximal effect. The procedure, abridged: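 Real-time, nonlytic viability: 600 HepG2 cells/well mixed with NanoLuc enzyme plus prosubstrate; 5 h settle, compound (DMSO) added by pintool; luminescence monitored over 40 h at 37 C.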
Test [6] can be described thus: qHTS RealTime-Glo MT Cell Viability Assay in HEK293 cells - 32 hour (AID 1224868). Further: nearly all actives have a fitted effect of over 50% in size. Further: potency means the concentration at half of the fitted maximal effect. An outline of the steps: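 Cells + reagent dispensed (600 cells/well, HEK293) → 5 h at 37 C/5% CO2 → 23 nL compound in DMSO pinned → 40 h at 37 C → luminescence read at 0, 8, 16, 24, 32, 40 h.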
Test [7] is described as follows: A CellTox Green Cytotoxicity Assay to monitor cytotoxicity in HEK293 cells - 0 hour (AID 1224869). Further: nearly all actives have a fitted effect of over 50% in size. The procedure, abridged:
(§1)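 Fluorescence from a DNA-binding dye excluded by viable cells was measured repeatedly in the same HEK293 wells (600 cells/well) during continuous compound exposure at 37 C. Each assay gives one read point: 0, 8, 16, 24, 32 or 40 h.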

Test [8] is described as follows: qHTS RealTime-Glo MT Cell Viability Assay in HepG2 cells - 40 hour (AID 1224870). Further: nearly all actives have a fitted effect of over 50% in size. Further: potency means the concentration at half of the fitted maximal effect. An outline of the steps: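 HepG2 cells mixed with RealTime-Glo MT reagents (NanoLuc plus cell-permeant prosubstrate) were seeded at 600 cells/well, incubated 5 h at 37 C/5% CO2, then pinned with compounds in DMSO; nonlytic luminescence tracked viability during 40 h treatment.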
A short description of test [9]: A CellTox Green Cytotoxicity Assay to monitor cytotoxicity in HEK293 cells - 40 hour (AID 1224871). Further: nearly all actives have a fitted effect of over 45% in size. Further: potency means the concentration at half of the fitted maximal effect. An outline of the steps:
as §1

Test [10] is described as follows: qHTS assay to identify small molecule agonists of the hypoxia (HIF-1) signaling pathway (AID 1224846; active means well fitted activation curve with a large enough effect in the signal ratio in the repeat runs, not every such curve was filed as active; the % refers to the signal ratio). An outline of the steps: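 Compounds added to ME-180 cells carrying hypoxia-response-element beta-lactamase reporter (0.5% dialyzed FBS, 5 h preplating), 17 h at 37C; agonist activity detected by CCF4-AM B/G FRET read-out.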
On the % scale 0 is the no-effect control and ±100 the full control effect.

For the compound `C=CS(=O)(=O)O`, the Potency result in test [1], in [2], in [3], in [5], in test [6] and in test [7] was “inactive” throughout. Further, the Potency result in [8] and in test [9] was “inactive” each time. Besides, in test [4] (at 92.4 µM (top of the series)), the activity change, positive = activation is -0.911%.
With `CCC[C@H](N[C@@H](C)C(=O)N1[C@H](C(=O)O)C[C@@H]2CCCC[C@@H]21)C(=O)OCC`, the Potency entry in test [1], in test [10], in [2], in test [5], in test [6] and in [7] was “inactive” throughout. Also, the Potency result in [8] and in test [9] was “inactive” in each case.
Turning to `O=C(O)c1cccc(C(=O)O)c1`, the Potency result in test [1], in test [10], in test [5], in test [6], in test [7] and in test [8] was “inactive” throughout. Also, the Potency entry in test [9] is “inactive”.
With `CC(=O)CC(=O)Nc1ccc2[nH]c(=O)[nH]c2c1`, the Potency result in test [1], in test [10], in test [2], in [3], in test [5] and in test [6] was “inactive” throughout. For the same compound, the Potency entry in [7], in [8] and in test [9] was “inactive” each time. In addition, the activity change, positive = activation in test [4] (at 92.4 µM (top of the series)) was 4.73%.
Take `[Cl][In]([Cl])[Cl]`: the Potency entry in [1], in test [10], in [2], in test [5], in [7] and in test [8] was “inactive” throughout. For the same compound, the Potency result in [9] is “inactive”. Besides, the Potency in [3] is 34.4 µM (active). Further, the activity change, positive = activation in test [4] (at 92.4 µM (top of the series)) was -22.9% and -30%.
Regarding `C1COC(NC(C2CC2)C2CC2)=N1`, the Potency entry in [1], in test [2], in test [3], in [5], in [6] and in test [7] was “inactive” each time. For the same compound, the Potency entry in test [8] and in [9] was “inactive” each time. In test [4] (at 42.5 µM (top of the series)), the activity change, positive = activation was -1.34%.
Consider `Cc1cc(Cc2cc(C)cc(C(C)(C)C)c2O)c(O)c(C(C)(C)C)c1`, for which the Potency is 56.9 µM (active) and 45 µM (active) in [1]; 40.3 µM (active) and 31.8 µM (active) in test [2]; 27.4 µM (active) and 30.6 µM (active) in test [3]; 49.2 µM (active) and 43.6 µM (active) in test [5]; 9.82 µM (active) and 15.5 µM (active) in test [6]; 55.2 µM (active) and 49 µM (active) in [8]. Besides, the Potency in test [9] was 43.9 µM (active) and 43.6 µM (active). The activity change, positive = activation in [4] (at 92.4 µM (top of the series)) was -73.5% and -62.7%. The Potency entry in [7] is “inactive”.
Turning to `NC(N)=NC(=O)Cc1c(Cl)cccc1Cl`, the Potency result in test [1], in test [2], in test [3], in test [5], in [6] and in test [7] was “inactive” throughout. Moreover, the Potency result in [8] and in [9] was “inactive” in each case. Also, the activity change, positive = activation in [4] (at 42.5 µM (top of the series)) is -1.99%.
Take `O=C(O)Cn1cnnn1`: the Potency result in test [1], in test [10], in test [3], in [5], in [6] and in [7] was “inactive” in each case. In addition, the Potency entry in test [8] and in [9] was “inactive” throughout. For the same compound, the activity change, positive = activation in test [4] (at 42.5 µM (top of the series)) is 4%.
For `O=c1n(CC2CO2)c(=O)n(CC2CO2)c(=O)n1CC1CO1` (stereo not given), the Potency in [1] is 112 µM (active). Further, the Potency result in test [10], in test [2], in test [5], in [7], in [8] and in test [9] was “inactive” in each case.
With `c1ccc2cc3c(ccc4ccccc43)cc2c1`, the Potency result in [1], in [10], in [2], in test [5], in [6] and in test [7] was “inactive” each time. In addition, the Potency result in [8] and in [9] was “inactive” in each case.
As for `COc1ccc(Cc2cnc(N)nc2N)cc1OC`, the Potency entry in test [1], in test [10], in test [2], in test [5], in test [6] and in test [7] was “inactive” each time. Further, the Potency entry in test [8] and in test [9] was “inactive” in each case. Also, the activity change, positive = activation in test [4] (at 42.5 µM (top of the series)) was 4.01%.
Regarding `COc1cc(C(=S)N2CCOCC2)ccc1O`, the Potency result in [1], in [10], in test [2], in test [3], in [5] and in [6] was “inactive” throughout. Moreover, the Potency entry in test [7], in test [8] and in [9] was “inactive” throughout. The activity change, positive = activation in test [4] (at 42.5 µM (top of the series)) is -0.619%.
Consider `C/C=C/c1ccc(OCC)c(O)c1`, for which the Potency entry in [1], in test [10], in test [2], in [5], in [6] and in test [7] was “inactive” throughout. The Potency result in test [8] and in test [9] was “inactive” throughout.
Turning to `NC(N)=Nc1nc(CSCC/C(N)=N/S(N)(=O)=O)cs1`, the Potency entry in test [1], in test [2], in [3], in [5], in test [6] and in test [7] was “inactive” each time. In addition, the Potency result in [8] and in test [9] was “inactive” in each case. The activity change, positive = activation in test [4] (at 42.5 µM (top of the series)) was 8.96%; in [4] (at 92.4 µM (top of the series)) it was 4.57%.
As for `Cc1ccc(S(=O)(=O)Oc2ccc(N=Nc3ccc(-c4ccc(N=Nc5c(O)ccc6cc(S(=O)(=O)O)cc(S(=O)(=O)O)c56)c(C)c4)cc3C)cc2)cc1`, the Potency result in [1], in test [6], in [7] and in [9] was “inactive” throughout. Also, the Potency in test [2] was 45.2 µM (active) and 29.3 µM (active); in test [3], 27.4 µM (active). For the same compound, the activity change, positive = activation in [4] (at 42.5 µM (top of the series)) is -13.6%; in test [4] (at 92.4 µM (top of the series)), -34.2%.
Turning to `COC(=O)[C@H]1[C@H]2C[C@@H]3c4[nH]c5cc(OC)ccc5c4CCN3C[C@H]2C[C@@H](OC(=O)c2cc(OC)c(OC)c(OC)c2)[C@@H]1OC`, the Potency entry in [1], in test [2], in [7], in test [8] and in [9] was “inactive” throughout. Moreover, the Potency was 24.3 µM (active) and 19.9 µM (active) and 26.6 µM (active) in test [3]; 5.48 µM (active) and 6.34 µM (active) and 9.52 µM (active) in [6]. Besides, the activity change, positive = activation in test [4] (at 42.5 µM (top of the series)) was -35.9%; in [4] (at 92.4 µM (top of the series)), -60.3% and -57.9%.
As to `O`, the Potency entry in [1], in test [10], in [2], in test [5], in test [6] and in test [7] was “inactive” throughout. In addition, the Potency result in [8] and in [9] was “inactive” throughout.
`CCCNC(C)C(=O)Nc1ccccc1C` (stereo not given): the Potency result in test [1], in test [2], in test [5], in [6], in [7] and in test [8] was “inactive” throughout. Moreover, the Potency result in test [9] is “inactive”.
On to `Nc1nc2ccccc2[nH]1`, for which the Potency entry in test [1], in [2], in test [5], in [6], in test [7] and in test [8] was “inactive” throughout. The Potency result in [9] is “inactive”.
